In PubChem BioAssay AID488777 (Sanford-Burnham Center for Chemical Genomics, 2010):
Unmarked numbers belong to inactive results. The rule behind the calls is not given here.

Assay: assay artefact check, AlphaScreen readout interference – biochemical, artefact control for SUMOylation inhibitor project, SAR follow-up (AID 488777)
Conditions: purified counter-screen enzymes, TR-FRET, 60 min

Q: With CCCCNC(=O)c1c(NC(=O)c2ccccc2)n(Cc2ccccc2)c2nc3ccccc3nc12 as the compound, how does the IC50 read?
A: > 100 µM
